# In PubChem BioAssay (EPA / NIEHS):
# Results filed as inconclusive are left out. Where a structure was tested more than once in an assay, its records may differ in their call. The source made the active and inactive calls. How the source made its calls, unless noted: active means hit-call score of the fitted dose curve at least 0.9, where 1 is the maximum; inconclusive means response in the unintended direction; inactive means score below 0.9.
# Read-out: alkyl and aryl transferase (GSTA2), GSTA2 (gene 2939)
# Assay: CLD_GSTA2_48hr: CellzDirect (CLD) Gene Expression Assay for alkyl and aryl transferase (GSTA2) at 48 hours (AID 2283708);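 further: active means mRNA induction above DMSO vehicle baseline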
# Outline: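 GSTA2 mRNA quantified by qNPA chemiluminescence in human primary hepatocyte lysates after 48 h of daily fresh chemical dosing. Increases fitted against 0.2% DMSO vehicle baseline; cytotoxicity from morphology annotated yes/no.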
Structure (SMILES),outcome,AC50
CC(C)N(C(=O)SCC(Cl)=C(Cl)Cl)C(C)C,inactive,
COc1cc(OC)nc(Sc2cccc(Cl)c2C(=O)O)n1,inactive,
C#CCC1=C(C)C(OC(=O)C2C(C=C(C)C)C2(C)C)CC1=O (configuration not stated),inactive,
CCCOCC(=Nc1ccc(Cl)cc1C(F)(F)F)n1ccnc1,,20 µM (active)
CNC(=O)ON=C(C)SC,inactive,
CCCCOC(=O)[C@@H](C)Oc1ccc(Oc2ccc(C#N)cc2F)cc1,inactive,

# Read-out: glucuronosyltransferase (UGT1A1), UGT1A1 (gene 54658)
# Assay: CLD_UGT1A1_48hr: CellzDirect (CLD) Gene Expression Assay for glucuronosyltransferase (UGT1A1) at 48 hours (AID 2283709);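 further: actives increase expression relative to DMSO so potency refers to induction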
# Outline: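 Quantitative nuclease protection assay (chemiluminescent) for UGT1A1 mRNA at 48 h in human hepatocyte cultures from two donors, redosed daily with fresh solutions. Induction fitted relative to 0.2% DMSO; phase-contrast morphology annotated cytotoxicity.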
Structure (SMILES),outcome,AC50
COc1ccc(C(=CC(=O)N2CCOCC2)c2ccc(Cl)cc2)cc1OC,inactive,
S=C1NCCN1,inactive,
CCOP(=O)(OCC)Oc1cc(C)nc(C(C)C)n1,inactive,
CC(COc1ccc(Oc2ccccc2)cc1)Oc1ccccn1 (configuration not stated),,4.89 µM (active)
CC(C)N(C(=O)SCC(Cl)=C(Cl)Cl)C(C)C,inactive,
CSC1=N[C@@](C)(c2ccccc2)C(=O)N1Nc1ccccc1,inactive,
CCc1cnc(C2=NC(C)(C(C)C)C(=O)N2)c(C(=O)O)c1 (configuration not stated),inactive,
COc1cc(OC)nc(Sc2cccc(Cl)c2C(=O)O)n1,inactive,
CC(Oc1cccc(Cl)c1)C(=O)O (configuration not stated),inactive,
CNC(=O)ON=C(SC)C(=O)N(C)C,inactive,
COP(=O)(OC)C(O)C(Cl)(Cl)Cl (configuration not stated),,0.0665 µM (active)
CC(=NC#N)N(C)Cc1ccc(Cl)nc1,inactive,
CCCCOC(=O)c1ccccc1C(=O)O,inactive,
CN(C)NC(=O)CCC(=O)O,inactive,
C#CCC1=C(C)C(OC(=O)C2C(C=C(C)C)C2(C)C)CC1=O (configuration not stated),,3.87 µM (active)
CSc1nnc(C(C)(C)C)c(=O)n1N,inactive,
O=C(O)c1cc(Oc2ccc(C(F)(F)F)cc2Cl)ccc1[N+](=O)[O-],inactive,
CCCOCC(=Nc1ccc(Cl)cc1C(F)(F)F)n1ccnc1,inactive,
CC1=NNC(=O)N(/N=C/c2cccnc2)C1,inactive,
CCc1cccc(CC)c1N(COC)C(=O)CCl,inactive,
CNC(=O)ON=C(C)SC,inactive,
C[N+]1(C)CCCCC1,inactive,
CCCCOC(=O)[C@@H](C)Oc1ccc(Oc2ccc(C#N)cc2F)cc1,inactive,
CCCSP(=O)(OCC)SCCC,inactive,
CCOP(=S)(OCC)OC(Cl)C(Cl)(Cl)Cl (configuration not stated),,4.19 µM (active)
COP(=O)(NC(C)=O)SC (configuration not stated),inactive,
CCCOc1nn(C(=O)NS(=O)(=O)c2ccccc2C(=O)OC)c(=O)n1C,inactive,
CCOP(=O)(NC(C)C)Oc1ccc(SC)c(C)c1 (configuration not stated),inactive,
CCOP(=S)(OCC)SCCSCC,,4.17 µM (active)
CC(C)=CC1C(C(=O)OCN2C(=O)C3=C(CCCC3)C2=O)C1(C)C (configuration not stated),inactive,

# Tested on: not listed separately
# Assay: STM_H9_OrnithineISnorm_perc: Stemina devTOX quickPredict H9 human embryonic stem cell (hESC)-based Assay for Ornithine (ORN) Metabolite Biomarker, Normalized (AID 2283712; active means hit-call score of the fitted dose curve at least 0.9, where 1 is the maximum; inactive means score below 0.9;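 further: ornithine released into spent medium during last day measured by mass spectrometry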)
# Outline: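 Ornithine secreted by H9 hESCs after 72h compound treatment (daily media/compound renewal) was quantified in final-day media by UPLC-HRMS. Values are isotope-standard-normalized, expressed relative to 0.1% DMSO, fitted in positive direction.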
Structure (SMILES),AC50,outcome
COc1ccc(C(=CC(=O)N2CCOCC2)c2ccc(Cl)cc2)cc1OC,0.119 µM (active),
S=C1NCCN1,,inactive
CC(COc1ccc(Oc2ccccc2)cc1)Oc1ccccn1 (configuration not stated),70.3 µM (active),
CSc1nnc(C(C)(C)C)c(=O)n1N,0.0961 µM (active),
N#CSCSC#N,20.5 µM (active),
CC1=NNC(=O)N(/N=C/c2cccnc2)C1,,inactive
C[N+]1(C)CCCCC1,,inactive
CCCCOC(=O)[C@@H](C)Oc1ccc(Oc2ccc(C#N)cc2F)cc1,85.7 µM (active),
CN(C)[C@@H]1C(=O)C(C(N)=O)=C(O)[C@@]2(O)C(=O)C3=C(O)c4c(O)cccc4[C@@](C)(O)[C@H]3[C@H](O)[C@@H]12,50 µM (active),inactive
CCOP(=S)(OCC)SCCSCC,72.2 µM (active),
